Source: PubChem (several laboratories)
CYP2C9 inhib – blocks human cytochrome P450 2C9; CYP2C9 Supersomes, luciferin-H conversion, luminescence; P11712; 96,000 compounds, 20% hits; inhibition, % at 5 µM;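 active = blocking of liver enzyme CYP2C9 beyond about 50% at 5 µM, limit read from the data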
Target sequence (P11712 whole entry, looked up): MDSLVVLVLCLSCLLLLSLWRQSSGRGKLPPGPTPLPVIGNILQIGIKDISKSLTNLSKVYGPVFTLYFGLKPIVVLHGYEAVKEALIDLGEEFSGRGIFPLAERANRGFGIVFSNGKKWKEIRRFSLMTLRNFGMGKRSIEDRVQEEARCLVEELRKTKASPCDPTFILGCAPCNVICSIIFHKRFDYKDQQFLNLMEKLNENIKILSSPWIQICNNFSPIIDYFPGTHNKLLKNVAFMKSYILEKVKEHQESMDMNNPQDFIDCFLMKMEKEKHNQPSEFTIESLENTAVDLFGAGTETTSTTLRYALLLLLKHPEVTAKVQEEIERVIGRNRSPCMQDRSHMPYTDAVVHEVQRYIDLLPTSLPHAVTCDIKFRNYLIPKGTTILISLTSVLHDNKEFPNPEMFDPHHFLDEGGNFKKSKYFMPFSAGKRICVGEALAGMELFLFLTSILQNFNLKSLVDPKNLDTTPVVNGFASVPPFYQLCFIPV
CYP2C19 activ – increases human CYP2C19 enzyme activity. P33261. recombinant CYP2C19, luciferin-H EGE luminescence; active compounds read high; 0 = fully inhibited enzyme, 1 = untreated enzyme. activation factor at 5 µM. 96,000 tested, under 10 active. AID 1025;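 active = activation factor of at least 2 at 5 µM in the primary screen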
PostGolgi yeast – growth inhibition of a yeast mutant, post-Golgi transport screen. post-Golgi transport phenotypic cell assay. inhibition, % at 10 µM. 98,000 compounds, 0.9% hits;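 note: yeast cells grown in 1536-well plates; yeast grown about 18 h at 30C before absorbance read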
CYP2C9 activ – increases human cytochrome P450 2C9 activity; P11712; recombinant CYP2C9, luciferin-H conversion, luminescence; active compounds read high; factor 1 = untreated enzyme, 0 = blocked; activation factor at 5 µM; 96,000 compounds, 1.4% hits;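 active = activation factor of 2 or more for CYP2C9 at a 5 µM dose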
CYP2C19 inh – blocks human cytochrome P450 2C19. CYP2C19 Supersomes, luciferin-H EGE luminescence, 30 min. 96,000 compounds, 21% hits. inhibition, % at 5 µM. P33261;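 active = CYP2C19 inhibition above a set limit at 5 µM in the primary screen, cut at about 50% in these data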
PostGolgi ctrl – yeast control strain growth, post-Golgi counter-screen | efflux-deficient yeast background strain, growth absorbance A615, 16 h | inhibition, % at 10 µM | 98,000 compounds, 5% hits | AID 738
A number is an active result; - = inactive; . = no result given. In the library only some 32% were active in any assay of this set; here they are far more common. Cut-off read from the data, not from the text of the source, unless noted: active = inhibition above about 30%; inactive = the rest.

SMILES	CYP2C9 inhib	CYP2C19 activ	PostGolgi yeast	CYP2C9 activ	CYP2C19 inh	PostGolgi ctrl
O=C(NCc1cccs1)C1CCCCC1	-	-	-	-	50.6	-
CCc1cc2c(CN3CCN(C)CC3)cc(=O)oc2cc1O	-	-	-	-	-	-
Cc1cc(C)nc(SCC(=O)Nc2ccc(Br)cn2)n1	-	-	-	-	81	-
O=C(CCN1C(=O)c2ccccc2C1=O)Nc1ccc(S(=O)(=O)N2CCOCC2)cc1	-	-	-	-	-	-
CCOC(=O)C1=NNC2C(=O)N(C3CCCCC3)C(=O)C12 (stereo unspecified)	-	-	-	-	-	-
CC(=O)OC1CC2(C)C(=O)CCC2C2CCc3cc(O)ccc3C12 (stereo unspecified)	-	-	-	-	-	-
O=C(Nc1ccc2nc(-c3cccs3)[nH]c2c1)c1cccs1	81	-	-	-	57	-
CCOC(=O)Cc1c(C)nc2c(-c3ccccc3OC)c(C)nn2c1C	-	-	-	-	-	-
CCCCc1noc2c1/C(=N\O)CC(c1ccccc1)C2 (stereo unspecified)	77	-	-	-	-	-
CC(c1nnc(SCn2nnc3ccccc3c2=O)n1-c1ccc(Cl)cc1)N(C)C (stereo unspecified)	-	-	67	-	-	-
CCc1ccc(OCCNC(=O)c2ccccc2SCc2ccc(F)cc2)cc1	50	-	-	-	51	-
O=C(CCC1COc2ccccc2O1)NC1CCCCC1 (stereo unspecified)	-	-	-	-	56	-
Cc1cccnc1NC(=O)Cn1nc(C)c([N+](=O)[O-])c1C	-	-	-	-	-	-
CC(=O)Nc1ccc(S(=O)(=O)N2CCN(C(C)CCc3ccccc3)CC2)cc1 (stereo unspecified)	55.5	-	-	-	-	-
COc1ccc(OC)c(CNC(=O)C2CCN(C(=O)N(C)C)CC2)c1	-	-	-	-	-	-
CCOC(=O)Nc1ccc2c(c1)Sc1ccccc1N2C(=O)CCN1CCOCC1	-	-	-	-	60	-
COc1ccc(C(=O)Cn2c3ccccc3n3nc(CCC(=O)O)c(=O)nc23)cc1OC	-	-	-	-	-	-
Cc1cc(C(=O)OCC(=O)NC(C)C)c(C)o1	-	-	-	-	-	-
COC(=O)c1ccccc1NC(=O)CN(c1cc(OC)ccc1OC)S(C)(=O)=O	98	-	-	-	91	-
COC(=O)c1ccccc1NC(=O)N1CCN(S(=O)(=O)c2ccc(Cl)cc2)CC1	-	-	-	-	-	43
Cc1cccc(C(=O)NC(NCc2ccco2)C(Cl)(Cl)Cl)c1 (stereo unspecified)	58	-	-	-	-	-
CC1=C(C(=O)N2CCCCC2)C2(CCC(C)CC2)OC1=O (stereo unspecified)	-	-	-	-	50.7	-
Cc1cn2c(-c3ccc(Cl)cc3)nnc2s1	-	-	-	-	58	-
O=C(CSc1nnc(-c2cccnc2)n1Cc1ccccc1)N1CCOCC1	-	-	-	-	-	-
O=C1Nc2ccc(Br)cc2C1(O)Cc1ccncc1 (stereo unspecified)	83	-	-	-	56	-
SMILES	CYP2C9 inhib	CYP2C19 activ	PostGolgi yeast	CYP2C9 activ	CYP2C19 inh	PostGolgi ctrl
COC(=O)c1ccc(NC(=O)Nc2ccc(F)c(Cl)c2)cc1	-	-	-	-	-	35
Oc1ccc(Nc2nc(-c3ccc(O)cc3)cs2)cc1	-	-	-	-	-	-
COc1ccc(NC(=O)CCCCn2c(=O)[nH]c3ccccc3c2=O)cc1	66	-	-	-	-	-
Cn1c(=O)[nH]c(=O)c2c1nc(NCCCO)n2CCCc1ccccc1	-	-	-	-	-	-
CCOCCCn1c(C)nc2c(c1=O)c1nc3ccccc3nc1n2-c1ccc(C)cc1	-	-	-	-	-	-
O=[N+]([O-])c1cccc(/C=N/Nc2cc(Cl)nc(-c3ccccc3)n2)c1	-	-	-	-	-	-
COc1ccc(OCC#CCNC(C)(C)C)cc1	-	-	-	-	-	-
COc1cccc(Cn2nnc(C(=O)Nc3ccc(C)cc3)c2N)c1	-	-	-	2.1	-	-
CS(=O)(=O)N1CCCC(C(=O)NCCc2ccc(Cl)cc2)C1 (stereo unspecified)	-	-	-	-	-	-
CN(CC(=O)O/N=C(\N)c1ccccn1)S(=O)(=O)c1cc(Cl)ccc1Cl	-	-	-	-	-	-
COc1ccc(NC(=O)C(=O)NCc2ccncc2)c(OC)c1	70.2	-	-	-	57.4	-
COc1ccc(C(C[N+](=O)[O-])c2c(-c3ccccc3)cc3ccccn23)c(OC)c1 (stereo unspecified)	70	-	-	-	-	-
CCN(C1CCCCC1)S(=O)(=O)c1ccc(C(=O)O)cc1	-	-	-	-	-	-
COc1ccc(CCN(C(=O)C(F)(F)F)C(C(=O)NC2CCCCC2)c2ccc(C)s2)cc1 (stereo unspecified)	-	-	-	-	-	-
O=C(CCN1C(=O)C2CC=C(Cl)CC2C1=O)Nc1ccccc1O (stereo unspecified)	-	-	-	-	59.1	-
CCCCn1c(-c2cc(Cl)ccc2OC)n[nH]c1=S	-	-	-	-	72	-
Cc1cc(N(C)C)nc(SC(C)C)n1	-	-	-	-	-	-
CCCCn1c(CN2CCN(c3cccc(Cl)c3)CC2)nc2c1c(=O)n(C)c(=O)n2C	85	-	-	-	56	-
COC(=O)CSc1nnc(-c2cccnc2)n1-c1cc(OC)cc(OC)c1	-	-	-	-	-	-
Cn1c(Cn2c(=O)sc3ccccc32)nnc1SCC(=O)Nc1ccccc1F	.	.	-	.	.	-
Cc1cc(CSc2ccccc2)ccc1NC(=O)c1ccc(Cl)c([N+](=O)[O-])c1	-	-	-	-	-	-
COc1ccc(OC)c(NC(=O)c2ccccc2NS(=O)(=O)c2cccc3cccnc23)c1	92	-	-	-	77	-
CC(=O)c1c(C(C)=O)c(C)n(-c2nc(-c3cccs3)c(C)s2)c1C	-	-	-	-	-	-
O=C(Cn1c(SCC(=O)NC2CCCC2)nnc1-c1ccncc1)Nc1ccc2c(c1)OCO2	91	-	-	-	91	-
CCCOc1ccccc1C1NC(=O)NC(C)=C1C(=O)OCCOC(C)C (stereo unspecified)	53	-	-	-	56	-
SMILES	CYP2C9 inhib	CYP2C19 activ	PostGolgi yeast	CYP2C9 activ	CYP2C19 inh	PostGolgi ctrl
O=C(CCc1ccc(S(=O)(=O)N2CCOCC2)cc1)NCCCN1CCCC1=O	-	-	-	-	-	-
COc1ccccc1-c1ccc(=O)n(CC(=O)NC(C)(C)C)n1	-	-	-	-	-	-
CCCCCn1c(SCCOCC)nc2c1c(=O)[nH]c(=O)n2C	-	-	-	-	-	-
COC(=O)c1c(NC(=O)c2ccc(Br)s2)sc2c1CCC2	-	-	-	-	-	-
COc1ccc(CN2CCN(c3ccccn3)CC2)cc1OCc1ccccc1	-	-	-	-	-	-
COc1ccc(OC)c(C(=O)CN2CCN(S(=O)(=O)c3ccc(Br)cc3)CC2)c1	58	-	-	-	83	-
O=C(NCC1CCCO1)C1CCN(S(=O)(=O)c2cccnc2)CC1 (stereo unspecified)	-	-	-	-	-	-
